# Source: PubChem BioAssay (EPA / NIEHS)
# Active and inactive are the calls of the source. The calls were made as follows: active = hit-call score of the fitted dose curve at least 0.9, where 1 is the maximum; inactive = score below 0.9.
# Assays:
# Conditions in all cases: mRNA level, 48 h; actives raise or lower the signal
# [1] = read-out: Intercellular Adhesion Molecule 1 (ICAM1), ICAM1 (gene 3383); test: LTEA_HepaRG_ICAM1: Life Technologies and Expression Analysis (LTEA) Assay for Intercellular Adhesion Molecule 1 (ICAM1) using HepaRG (AID 2283507)
# In short: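 ICAM1 transcript levels measured by qRT-PCR, normalized to three housekeeping genes (ACTB, GAPDH, POLR2A), after 48 h chemical exposure of HepaRG cells. Duplicate eight-point half-log series from 100 uM in 0.5% DMSO; gain or loss fitted against vehicle.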
# [2] = read-out: Insulin-like growth factor-binding protein 1 (IGFBP1), IGFBP1 (gene 3484); test: LTEA_HepaRG_IGFBP1: Life Technologies and Expression Analysis (LTEA) Assay for Insulin-like growth factor-binding protein 1 (IGFBP1) using HepaRG (AID 2283508)
# In short: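 Read-out is qRT-PCR transcript level normalized to three housekeeping genes, fitted in both directions against 0.5% DMSO. Differentiated HepaRG cells received eight half-log concentrations (top 100 uM) in duplicate for 48 h in serum-free induction medium.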
# [3] = read-out: Interleukin 6 (IL6), IL6 (gene 3569); test: LTEA_HepaRG_IL6: Life Technologies and Expression Analysis (LTEA) Assay for Interleukin 6 (IL6) using HepaRG (AID 2283509)
# In short: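 Changes in IL6 mRNA, up or down relative to 0.5% DMSO controls, were derived from concentration-response curves in human HepaRG cells treated for 48 h at up to 100 uM, with ACTB, GAPDH and POLR2A as normalizers.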
# [4] = read-out: Interleukin 6 Receptor (IL6R), IL6R (gene 3570); test: LTEA_HepaRG_IL6R: Life Technologies and Expression Analysis (LTEA) Assay for Interleukin 6 Receptor (IL6R) using HepaRG (AID 2283510);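 as to AC50: differentiated human HepaRG liver cells in serum-free induction medium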
# In short: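 In this HepaRG screen, test chemicals act on cells for 48 h at up to 100 uM (eight half-log points, duplicate wells). IL6R expression is quantified by qRT-PCR after normalization to ACTB, GAPDH and POLR2A, with DMSO as baseline.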
# [5] = read-out: Potassium channel subfamily K member 1 (KCNK1), KCNK1 (gene 3775); test: LTEA_HepaRG_KCNK1: Life Technologies and Expression Analysis (LTEA) Assay for Potassium channel subfamily K member 1 (KCNK1) using HepaRG (AID 2283511)
# In short: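 Human HepaRG cultures receive test chemicals for 48 h in 0.5% DMSO, top concentration 100 uM with half-log dilutions. Induction or suppression of KCNK1 mRNA relative to DMSO is derived by bidirectional fitting of qRT-PCR data.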
# [6] = read-out: Keratin 19 (KRT19), KRT19 (gene 3880); test: LTEA_HepaRG_KRT19: Life Technologies and Expression Analysis (LTEA) Assay for Keratin 19 (KRT19) using HepaRG (AID 2283512)
# In short: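 KRT19 transcript measured by TaqMan qRT-PCR, referenced to three housekeeping genes, after HepaRG cells received test chemicals for 48 h. Eight half-log concentrations, top 100 uM, 0.5% DMSO vehicle; increases and decreases both fitted.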
# [7] = read-out: JUN Transcription Factor, JUN (gene 3725); test: LTEA_HepaRG_JUN: Life Technologies and Expression Analysis (LTEA) Assay for JUN Transcription Factor using HepaRG (AID 2283513)
# In short: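 Gene-expression endpoint: JUN mRNA (qRT-PCR, normalized to three reference genes) in HepaRG cultures treated 48 h with chemicals, duplicate wells, 100 uM maximum with half-log dilutions; bidirectional fitting relative to 0.5% DMSO.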
# [8] = read-out: Lipase C (LIPC), LIPC (gene 3990); test: LTEA_HepaRG_LIPC: Life Technologies and Expression Analysis (LTEA) Assay for Lipase C (LIPC) using HepaRG (AID 2283514)
# In short: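 In this multiplexed gene-expression screen, human HepaRG cultures received test chemicals for 48 h across eight concentrations with 100 uM highest, in duplicate. Values reflect LIPC mRNA induction or suppression versus DMSO vehicle, from normalized qRT-PCR.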
# [9] = read-out: Lipoprotein lipase (LPL), LPL (gene 4023); test: LTEA_HepaRG_LPL: Life Technologies and Expression Analysis (LTEA) Assay for Lipoprotein lipase (LPL) using HepaRG (AID 2283515)
# In short: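 Concentration-response testing used half-log steps from 100 uM in 0.5% DMSO on human HepaRG cells, 48 h, duplicate wells. Phenobarbital 1 mM served as induction control; LPL mRNA was normalized to ACTB, GAPDH, POLR2A.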
# [10] = read-out: MicroRNA 122 (MIR122), gene 406906; test: LTEA_HepaRG_MIR122: Life Technologies and Expression Analysis (LTEA) Assay for MicroRNA 122 (MIR122) using HepaRG (AID 2283516); also: the transcript read is the microRNA miR-122
# In short: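 Changes in transcript abundance, up or down relative to 0.5% DMSO vehicle, were scored after 48 h chemical treatment of HepaRG cells (maximum 100 uM). Quantification used TaqMan qRT-PCR normalized to housekeeping genes.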
compound,measurement,setting,value
CC1=C2C[C@H]3[C@@H](CC=C4C[C@@H](O)CC[C@@]43C)[C@@H]2CC[C@]12O[C@@H]1C[C@H](C)CN[C@H]1[C@H]2C,outcome,[1],inactive
same,outcome,[2],inactive
same,outcome,[3],inactive
same,outcome,[4],inactive
same,outcome,[5],inactive
same,outcome,[6],inactive
same,outcome,[7],inactive
same,outcome,[8],inactive
same,outcome,[9],inactive
same,outcome,[10],inactive
Clc1ccc(C(Cl)(Cl)Cl)cc1,outcome,[1],inactive
same,outcome,[2],inactive
same,outcome,[4],inactive
same,outcome,[5],inactive
same,outcome,[6],inactive
same,outcome,[7],inactive
same,outcome,[8],inactive
same,outcome,[9],inactive
same,outcome,[10],inactive
CCCCCCOC(=O)c1ccccc1C(=O)OCCCCCC,outcome,[1],inactive
same,outcome,[2],inactive
same,outcome,[3],inactive
same,outcome,[4],inactive
same,outcome,[5],inactive
same,outcome,[6],inactive
same,outcome,[7],inactive
same,outcome,[8],inactive
same,outcome,[9],inactive
same,outcome,[10],inactive
O=NN(c1ccccc1)c1ccccc1,outcome,[1],inactive
same,outcome,[2],inactive
same,outcome,[3],inactive
same,outcome,[4],inactive
same,outcome,[5],inactive
same,outcome,[6],inactive
same,outcome,[7],inactive
same,outcome,[8],inactive
same,outcome,[9],inactive
same,outcome,[10],inactive
ClC1=C(Cl)[C@]2(Cl)[C@@H]3[C@@H]4C[C@@H]([C@H]5O[C@@H]45)[C@@H]3[C@@]1(Cl)C2(Cl)Cl,AC50,[1],9.92 µM (active)
same,outcome,[2],inactive
same,outcome,[3],inactive
same,AC50,[4],0.00506 µM (active)
same,outcome,[5],inactive
same,outcome,[6],inactive
same,outcome,[7],inactive
same,outcome,[8],inactive
same,outcome,[9],inactive
same,outcome,[10],inactive
CCC(C)c1cc([N+](=O)[O-])cc([N+](=O)[O-])c1O (configuration not stated),outcome,[1],inactive
same,AC50,[2],4.09 µM (active)
same,outcome,[4],inactive
same,AC50,[5],27.5 µM (active)
same,AC50,[6],2.53 µM (active)
same,outcome,[7],inactive
same,AC50,[8],1.83 µM (active)
same,AC50,[9],0.758 µM (active)
same,AC50,[10],2.73 µM (active)
O=C(O)C(F)(F)C(F)(F)C(F)(F)C(F)(F)C(F)(F)C(F)(F)C(F)(F)C(F)(F)C(F)(F)F,AC50,[1],22.7 µM (active)
same,AC50,[2],27.9 µM (active)
same,AC50,[3],71.7 µM (active)
same,outcome,[4],inactive
same,outcome,[5],inactive
same,outcome,[6],inactive
same,AC50,[7],50 µM (active)
same,AC50,[8],21.1 µM (active)
same,AC50,[9],89.2 µM (active)
same,AC50,[10],63.1 µM (active)
O=C(NC(=O)c1c(F)cccc1F)Nc1cc(Cl)c(OC(F)(F)C(F)F)c(Cl)c1,outcome,[1],inactive
same,outcome,[2],inactive
same,outcome,[3],inactive
same,outcome,[4],inactive
same,outcome,[5],inactive
same,outcome,[6],inactive
same,outcome,[7],inactive
same,AC50,[8],50 µM (active)
same,outcome,[9],inactive
same,outcome,[10],inactive
C[C@]12CCC(=O)C=C1CC[C@@H]1[C@@H]2CC[C@@]2(C)[C@H]1CC[C@]2(C)O,outcome,[1],inactive
same,outcome,[2],inactive
same,outcome,[3],inactive
same,outcome,[4],inactive
same,outcome,[5],inactive
same,outcome,[6],inactive
same,outcome,[7],inactive
same,AC50,[8],81.7 µM (active)
same,outcome,[9],inactive
same,AC50,[10],45.8 µM (active)
ClC1=C(Cl)[C@]2(Cl)[C@@H]3[C@H]4C[C@H]([C@@H]5O[C@H]45)[C@@H]3[C@@]1(Cl)C2(Cl)Cl,AC50,[1],9.92 µM (active)
same,outcome,[2],inactive
same,outcome,[3],inactive
same,AC50,[4],9.92 µM (active)
same,outcome,[5],inactive
same,outcome,[6],inactive
same,outcome,[7],inactive
same,AC50,[8],50 µM (active)
same,outcome,[9],inactive
same,AC50,[10],31.6 µM (active)
CN(C)c1nc(=O)n(C2CCCCC2)c(=O)n1C,AC50,[1],5.44 µM (active)
same,outcome,[2],inactive
same,outcome,[3],inactive
same,outcome,[4],inactive
same,outcome,[5],inactive
same,outcome,[6],inactive
same,outcome,[7],inactive
same,AC50,[8],12 µM (active)
same,outcome,[9],inactive
same,outcome,[10],inactive
CCC(=O)O[C@H]1CC[C@H]2[C@@H]3CCC4=CC(=O)CC[C@]4(C)[C@H]3CC[C@]12C,outcome,[1],inactive
same,outcome,[2],inactive
same,outcome,[4],inactive
same,outcome,[5],inactive
same,outcome,[6],inactive
same,outcome,[7],inactive
same,outcome,[8],inactive
same,outcome,[9],inactive
same,outcome,[10],inactive
CCOCCOC(C)=O,outcome,[1],inactive
same,outcome,[2],inactive
same,outcome,[4],inactive
same,outcome,[5],inactive
same,outcome,[6],inactive
same,outcome,[7],inactive
same,outcome,[8],inactive
same,outcome,[9],inactive
same,outcome,[10],inactive
ClC(Cl)=C(c1ccc(Cl)cc1)c1ccc(Cl)cc1,outcome,[1],inactive
same,outcome,[2],inactive
same,outcome,[4],inactive
same,outcome,[5],inactive
same,outcome,[6],inactive
same,outcome,[7],inactive
same,outcome,[8],inactive
same,outcome,[9],inactive
same,outcome,[10],inactive
NS(=O)(=O)C(F)(F)C(F)(F)C(F)(F)C(F)(F)C(F)(F)C(F)(F)C(F)(F)C(F)(F)F,outcome,[1],inactive
same,AC50,[2],21.6 µM (active)
same,AC50,[4],30.2 µM (active)
same,outcome,[5],inactive
same,AC50,[6],23.4 µM (active)
same,AC50,[7],37.2 µM (active)
same,AC50,[8],15.8 µM (active)
same,AC50,[9],70.8 µM (active)
same,AC50,[10],12.4 µM (active)
Cc1ccccc1O,outcome,[1],inactive
same,outcome,[2],inactive
same,outcome,[4],inactive
same,outcome,[5],inactive
same,outcome,[6],inactive
same,outcome,[7],inactive
same,outcome,[8],inactive
same,outcome,[9],inactive
same,outcome,[10],inactive
CCCN(CCC)N=O,outcome,[1],inactive
same,outcome,[2],inactive
same,outcome,[4],inactive
same,outcome,[5],inactive
same,outcome,[6],inactive
same,outcome,[7],inactive
same,outcome,[8],inactive
same,outcome,[9],inactive
same,outcome,[10],inactive
ClC1=C(Cl)[C@]2(Cl)[C@@H]3[C@@H](Cl)[C@H]4O[C@H]4[C@@H]3C1(Cl)C2(Cl)Cl,outcome,[1],inactive
same,outcome,[2],inactive
same,outcome,[4],inactive
same,outcome,[5],inactive
same,outcome,[6],inactive
same,outcome,[8],inactive
same,outcome,[9],inactive
same,outcome,[10],inactive
CN(C)CCO,outcome,[1],inactive
same,outcome,[2],inactive
same,outcome,[4],inactive
same,outcome,[5],inactive
same,outcome,[6],inactive
same,outcome,[7],inactive
same,outcome,[8],inactive
same,outcome,[9],inactive
same,outcome,[10],inactive
CC(C)C(=O)OCC(C)(C)C(OC(=O)C(C)C)C(C)C (configuration not stated),outcome,[1],inactive
same,outcome,[2],inactive
same,outcome,[4],inactive
same,outcome,[5],inactive
same,outcome,[6],inactive
same,outcome,[7],inactive
same,outcome,[8],inactive
same,outcome,[9],inactive
same,outcome,[10],inactive
O=C(O)C(F)(F)C(F)(F)C(F)(F)C(F)(F)C(F)(F)C(F)(F)C(F)(F)C(F)(F)F,AC50,[1],78.7 µM (active)
same,AC50,[2],86.1 µM (active)
same,outcome,[4],inactive
same,AC50,[5],76 µM (active)
same,AC50,[6],66.6 µM (active)
same,AC50,[7],68.2 µM (active)
same,AC50,[8],94.5 µM (active)
same,AC50,[9],79.5 µM (active)
same,AC50,[10],74.4 µM (active)
